± gives the standard deviation of the averaged measurements. The full ranking holds about 33,000 sequences; the median of “E-score (rank enrichment, -0.5 to 0.5)” is about -0.0075, and the highest 2% start at about 0.23. Only a selection was taken, and the highest values are over-represented in it overall.
Test system: WT Max(13-93) synthetic (M65Nle)
Assay: PBM 8-mer E-score (E-score (rank enrichment, -0.5 to 0.5)); higher = stronger preferential binding
Description: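 Protein binding microarray (universal PBM chip covering all 10-mers in fixed probe flanks) with chemically synthesized human Max(13-93) bHLH-LZ analogs (not full-length Max) bearing noncanonical residues (hArg, Tha, Aib, Nle at 65) and aromatic Cys staples. Read-out per 8-mer (and its reverse complement): E-score (rank-based enrichment, -0.5 to 0.5) and Z-score of median probe intensity.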

Sequence	PBM 8-mer E-score
ATCTCAAA	-0.0195 ± 0.13
CATTCATC	0.048 ± 0.036
TAAGGTAA	0.156 ± 0.086
ATGTTAAG	0.107 ± 0.028
TGATAAAA	0.282 ± 0.056
CCCCTGGC	-0.127 ± 0.042
ACATGTTA	0.267 ± 0.008
AACGTGGC	0.218 ± 0.022
CGCCAACC	-0.101 ± 0.11
ATAAAGTG	0.188 ± 0.078
AGCTCAAA	-0.101 ± 0.07
CCCACGGC	-0.024 ± 0.17
AACGAGCG	-0.0104 ± 0.028
GCGGTGAC	-0.146 ± 0.14
AGCTGGAT	-0.164 ± 0.054
CTAAAACA	-0.07401 ± 0.00047
ATATAACC	0.0791 ± 0.029
ATTTCCTA	0.135 ± 0.027
GGGGACAA	-0.00341 ± 0.1
ATTGCATG	0.163 ± 0.15
GTTTAAAC	0.254 ± 0.0084
ACTAGTAG	0.11 ± 0.088
AAGTGACT	-0.00483 ± 0.05
ATTAATGA	0.264 ± 0.076
AACGGTAC	0.0818 ± 0.035

Sequence	PBM 8-mer E-score
CCTAATAA	0.166 ± 0.01
AATCCTCT	0.079 ± 0.071
CAATATAG	0.117 ± 0.021
ATGTTATG	0.251 ± 0.084
ATGTTATC	0.0836 ± 0.016
AGTTTCAA	-0.0849 ± 0.1
CCTCAACG	-0.187 ± 0.062
CCTTTCAC	0.0141 ± 0.092
CTTGCGTA	0.0635 ± 0.052
AGCACGTG	0.4878 ± 0.00074
TGATCGAA	0.0153 ± 0.063
CAATAACA	0.193 ± 0.046
ATACTATA	0.22 ± 0.019
TATAATCA	0.257 ± 0.014
AGACGTCG	-0.117 ± 0.066
ACACGTAT	0.192 ± 0.027
AACAGATT	-0.0422 ± 0.079
ACGTGTAT	0.4013 ± 0.0019
CATGTTTA	0.302 ± 0.07
AGCATGTC	0.157 ± 0.0017
AGTTGTGG	0.00744 ± 0.15
CGCAAGAA	-0.121 ± 0.097
GAGATAAC	0.104 ± 0.025
ATGCAGTG	0.0344 ± 0.068
ACGTGTTA	0.333 ± 0.053

Sequence	PBM 8-mer E-score
ACAAATGA	0.104 ± 0.068
GCTTTTAA	-0.0112 ± 0.043
AAATGACG	0.0648 ± 0.073
ACATCACA	0.237 ± 0.015
CATGTAAA	0.203 ± 0.052
AATCCAAC	0.0162 ± 0.14
GTATCATA	0.248 ± 0.1
TCGCTGCA	-0.149 ± 0.09
CAATGATC	-0.0206 ± 0.062
GCCCGGAC	-0.319 ± 0.01
GGAGTTCA	0.024 ± 0.016
CAAGGCCA	0.0607 ± 0.0078
ATGCATGC	0.203 ± 0.04
AACCGCAT	-0.102 ± 0.13
ATCACATG	0.37 ± 0.017
ACATACAT	0.26 ± 0.042
ATGCGCAC	0.102 ± 0.09
ACACACGT	0.295 ± 0.028
AGATAACG	0.256 ± 0.041
GCGTGGAC	0.122 ± 0.16
ACGTGAAA	0.279 ± 0.041
GCATCAAA	0.0826 ± 0.0033
CGGCAGTA	-0.142 ± 0.064
ACACACAT	0.208 ± 0.024
TATTTGAA	0.0846 ± 0.018

Sequence	PBM 8-mer E-score
CATAATTC	-0.0543 ± 0.0058
GACATGTA	0.273 ± 0.035
CACGTAAA	0.13 ± 0.054
ATGATAAC	0.206 ± 0.023
AGCATTAA	0.173 ± 0.078
CCTGGCCG	-0.194 ± 0.086
AATATATT	0.197 ± 0.047
GTCAGCTA	-0.148 ± 0.085
ACATGATG	0.0731 ± 0.012
AAAAATAC	0.2 ± 0.033
AGGTGACC	-0.1467 ± 0.00024
ACCACGTC	0.0378 ± 0.15
TACAAATA	0.154 ± 0.042
ACCCTATC	-0.0509 ± 0.049
CGCCGTTC	-0.101 ± 0.024
AATTAAGA	0.241 ± 0.057
AATGCCGC	-0.0772 ± 0.0051
CACGCTCA	0.0695 ± 0.057
GTCATGTA	0.0154 ± 0.027
TGCCCGCA	0.0712 ± 0.065
AAGATAAC	0.266 ± 0.045
TCCATTAA	0.0431 ± 0.0063
CTGTGCAC	-0.091 ± 0.017
ACCACGTA	0.0522 ± 0.0021
CTTCGCTC	-0.143 ± 0.067

Sequence	PBM 8-mer E-score
GGACATCC	-0.188 ± 0.068
GCAAACAC	0.156 ± 0.07
AGAGGACA	-0.0937 ± 0.095
AGATAATG	0.241 ± 0.012
ATTAACAC	0.247 ± 0.019
CGACCTTA	-0.135 ± 0.088
AAGAACTA	0.204 ± 0.045
AGGGACAA	-0.0703 ± 0.11
GACGTAAA	0.0324 ± 0.088
CAACTCGG	-0.13 ± 0.11
ATACAAAG	0.0198 ± 0.057
CGCTTCTA	-0.0256 ± 0.055
ATAATTTA	0.228 ± 0.014
ACGCACGT	0.314 ± 0.041
GTGGCTCA	-0.0168 ± 0.037
GTTTTGTA	0.248 ± 0.031
AATCATGG	0.0882 ± 0.19
GTATGTGA	-0.0439 ± 0.13
ATCCACAG	0.0193 ± 0.067
CCGCCCCC	-0.124 ± 0.051
AAGGCAAG	0.149 ± 0.045
CAAGGCTA	-0.0688 ± 0.18
CCAACGTC	-0.0188 ± 0.032
TGGGCACA	0.0612 ± 0.062
CGTGTTTA	0.274 ± 0.019

Sequence	PBM 8-mer E-score
ATCGCGCA	-0.034 ± 0.026
CATACACA	0.228 ± 0.099
AATCCTGG	-0.171 ± 0.16
AGCATTTA	-0.11 ± 0.038
AACGAAGC	-0.00685 ± 0.13
AATTACAT	0.135 ± 0.0071
CATTAGTA	0.0683 ± 0.015
ACGTGGTC	0.312 ± 0.022
ACGTGAAG	0.0785 ± 0.02
GAAGCCCA	-0.0819 ± 0.0058
CGGACCTA	-0.0947 ± 0.063
AGATGTTC	-0.10933 ± 4.9e-05
CCCGGTAA	-0.114 ± 0.034
CAGGATAC	-0.144 ± 0.019
ATTGAAAC	0.117 ± 0.092
AAAGACAC	0.279 ± 0.032
AGATACAA	0.126 ± 0.036
CTCATAGC	-0.112 ± 0.12
AGGTGGAT	0.0366 ± 0.1
GCATAACA	0.27 ± 0.04
ACATGCGG	0.14 ± 0.056
GACTATAA	0.13 ± 0.0092
GTATTCAC	0.0929 ± 0.016
ACAGTATA	0.134 ± 0.0089
CCGCACAA	-0.0967 ± 0.091

Sequence	PBM 8-mer E-score
CAAACACG	0.285 ± 0.064
AGTGACCA	-0.0103 ± 0.17
CCGCCCCG	0.236 ± 0.075
CAAAACGA	0.0654 ± 0.066
ACACGTAG	0.0871 ± 0.035
CCATGATC	-0.0246 ± 0.092
CAATGCGC	0.0235 ± 0.012
ACGAAATG	0.158 ± 0.068
ATATTAAG	0.131 ± 0.02
CCTTCGAA	0.0583 ± 0.015
AATATGAA	0.279 ± 0.013
CCCGGAGC	-0.218 ± 0.06
GTGCCTCA	-0.133 ± 0.12
CATAACCA	0.165 ± 0.033
CACACGCG	0.302 ± 0.017
AAAAAACA	0.158 ± 0.071
CAGAGTGC	-0.201 ± 0.058
CATATTAC	0.156 ± 0.05
CCACCTGG	0.0162 ± 0.071
CCTAGAAC	-0.0877 ± 0.0018
ATCCTTTC	0.0595 ± 0.17
AGACCTCA	-0.0265 ± 0.028
